HIV RNase H inh-1: blocks HIV-1 RNase H cleavage of RNA/DNA duplex; P04585; RT-RNase H RNA/DNA duplex cleavage, fluorescence; inhibition, % at 10 µM; hit rate 1.9% among 65,000; AID 565; in the data active = inhibition above about 50%
HIV RNase H inh-2: confirmation of HIV-1 reverse transcriptase RNase H inhibitors; shares compounds with HIV RNase H inh-1; Recombinant RT RNase H, fluorescent RNA/DNA duplex cleavage; inhibition, % at 10 µM; hit rate 39% among 1,000; in the data active = inhibition above about 48%; inconclusive = no clear call, values can overlap the other calls
The depositor's hits bear a star; ? = inconclusive. The full list was thinned out, with hits kept by preference.

SMILES	HIV RNase H inh-1	others
CC1(C)CC2(CCO1)CNC(=O)O2 (centres undefined)	-4.2
O=C(CSc1nnnn1-c1ccccc1)Nc1nc(-c2ccccc2)ns1	-29.5
CC(=O)C1=C(C)NC(SCC(N)=O)=C(C#N)C1c1cccnc1 (centres undefined)	61.5*	HIV RNase H inh-2=40.5
CN1CCN(c2ncnc3c2cnn3-c2ccc(Cl)cc2)CC1	-7.5
Cc1cc(C)nc(SCC(=O)Nc2ccc(N3CCOCC3)cc2)n1	-12.2
COc1cc(OC)c(C2CC(=O)N3CN(C)CSC3=C2C#N)cc1OC (centres undefined)	76.0*	HIV RNase H inh-2=56.7*
CCC(C)C(NC(=O)c1ccccc1NC(=O)c1ccco1)C(=O)O (centres undefined)	2.0
O=C(CCCn1c(=O)c2ccccc2n(CC(=O)NCc2ccco2)c1=O)NCc1ccco1	-5.0
Cc1ccc2c(c1)nnn2C1CCN(C(=O)C2CCCCC2)CC1	-13.8
c1ccc(Cc2nnc3sc(-c4cccnc4)nn23)cc1	2.5
Cc1ccccc1OCc1nc(-c2ccc(NC(=O)c3ccc4c(c3)OCO4)cc2)no1	74.6*	HIV RNase H inh-2=86.6*
COc1ccc(Cn2nnnc2C(c2cc3cc(C)ccc3[nH]c2=O)N2CCOCC2)cc1 (centres undefined)	-18.2
O=C(CSc1nnnn1Cc1ccccc1)Nc1ccc2c(c1)OCO2	-42.0
CC(O)Cn1cnc2c1c(=O)n(C)c(=O)n2C (centres undefined)	-2.0
CCCN(CCC)CCCNC(=O)c1cc2cc3ccc(OC)cc3nc2o1	-21.6
Cc1nc2c(c(=O)n1Cc1ccccc1Cl)c1nc3ccccc3nc1n2Cc1ccco1	38.1
CCOC(=O)CSC(C)C(=O)Nc1nnc(C(C)C)s1 (centres undefined)	-4.8
O=c1c2ccccc2n2cnnc2n1-c1ccccc1	-14.0
CC(=O)N(Cc1cc(=O)[nH]c2ccccc12)c1cccc(C)c1	81.7*	HIV RNase H inh-2=67.1*
Cc1c(NC(=O)c2cc(-c3cccs3)on2)c(=O)n(-c2ccccc2)n1C	-8.0
CN1CCN(C(=O)c2ccc(N(Cc3ccc(Cl)cc3)S(C)(=O)=O)cc2)CC1	-4.0
COc1cccc(N2C(=O)CC(N3CCC(C(N)=O)(N4CCCCC4)CC3)C2=O)c1 (centres undefined)	14.3
CC1(C)Cc2c(sc(NC(=O)c3ccc(Br)o3)c2C#N)CO1	-2.7
Cc1cc(NC(=O)c2ccc(S(=O)(=O)N3CCOCC3)cc2)nc2c1c(=O)oc1ccccc12	41.0
CC1Oc2ccccc2N(CC(=O)c2ccccc2)C1=O (centres undefined)	-0.4
SMILES	HIV RNase H inh-1	others
CCOC(=O)Cc1csc(SCn2nnc3ccccc3c2=O)n1	-35.6
CCOC(=O)Nc1nnc(-c2cccc(OC)c2)s1	-0.3
O=C(Nc1c(-c2ccccc2)nc2sccn12)c1ccccc1	3.4
CN(C)S(=O)(=O)c1cc(S(=O)(=O)N(C)C)c(Cl)cc1N	-7.4
CCOc1cc(C2c3c(oc4cc(C)c(Cl)cc4c3=O)C(=O)N2Cc2ccco2)ccc1O (centres undefined)	61.5*	HIV RNase H inh-2=57.9*
CCCCOc1ccc(OCCCC)c2c1NC1(N2)C(=O)N(C(C)=O)c2ccccc21	4.8
C=CCNC(=O)COc1ccc(Br)cc1Cl	-28.1
CCCC(=O)Nc1cc(C)c2c(=O)oc3ccccc3c2n1	-18.0
COc1ccc2cc3cc(C(=O)Nc4ccc5c(c4)OCO5)oc3nc2c1	62.5*	HIV RNase H inh-2=2.3
CCn1c(=O)cc(SCC(=O)N2CCN(C3CCCCC3)CC2)c2ccccc21	-7.0
Cc1ccnc2c(N3C(=O)C4C5C=CC(C5)C4C3=O)cccc12 (centres undefined)	4.6
Cc1ccc(-n2c(SCC(N)=O)nc3c([nH]c4ccccc43)c2=O)cc1	-1.3
COC(=O)c1cc(NS(=O)(=O)c2ccc3c(c2)CCC(=O)N3)cc(C(=O)OC)c1	-8.6
Cc1oncc1C(=S)Nc1ccccc1	74.3*	HIV RNase H inh-2=24.8
O=C(NC1CCCCCC1)c1cccs1	-2.2
O=c1c2[nH]c3ccc(F)cc3c2ncn1CCN1CCOCC1	69.7*	HIV RNase H inh-2=-0.5
O=C(CSc1n[nH]c(-c2ccc(S(=O)(=O)N3CCCCC3)cc2)n1)Nc1nccs1	6.9
O=C1CC(N2CCN(S(=O)(=O)c3cccc(C(F)(F)F)c3)CC2)C(=O)N1Cc1ccccc1 (centres undefined)	5.4
Cc1ccc(-c2nc(C(=O)NC3CCCCCC3)no2)cc1	4.4
O=C(Nc1ccc(Nc2ccccc2)cc1)c1ccco1	-7.2
COc1cccc2c1NC(C(=O)O)C1CC=CC21 (centres undefined)	-2.9
O=C(CC1Nc2ccccc2NC1=O)NC1CCCCC1 (centres undefined)	24.3
CCCc1cc(=O)[nH]c(SCC(=O)c2cc(C)n(C(C)COC)c2C)n1 (centres undefined)	-9.9
OCCN1CCOCCN(CCO)CCOCC1	2.2
COc1ccc(N(CC(=O)N2CCc3ccccc3C2)S(=O)(=O)c2c(C)nn(C)c2C)cc1	-2.9
SMILES	HIV RNase H inh-1	others
O=C(Nc1nnc(CC(=O)N2CCOCC2)s1)C1COc2ccccc2O1 (centres undefined)	6.2
CC(C)c1ccc(O)c(N)c1	57.6*	HIV RNase H inh-2=-12.6
CCOC(=O)c1c(NC(=O)c2ccc(Cl)s2)sc(C)c1C	20.3
CSc1nc2c(c(=O)[nH]1)C(c1cccs1)C1=C(CCCC1=O)N2 (centres undefined)	16.7
O=C(CSc1c2c(nc3ccc(Cl)cc13)CCCC2)N1CCN(C(=O)c2ccco2)CC1	-14.5
S=c1nc(C2CC2)[nH]c2ccccc12	84.0*	HIV RNase H inh-2=69.2*
Cc1ccccc1CS(=O)(=O)CCC(=O)NCc1ccccn1	-23.1
Cc1cc(NC(=O)CSc2nc(C(C)C)nc3sc(C)c(C)c23)no1	-2.4
Cc1cccc(-c2nc(CSCC(=O)N3CCN(Cc4ccc5c(c4)OCO5)CC3)c(C)o2)c1	-29.2
COC(=O)c1c(N)sc(C(C)=O)c1C	-23.1
O=S(=O)(NCCc1ccccn1)c1ccc(F)c(F)c1	7.7
COc1ccc2[nH]c(=O)c(CN(C(C)=O)c3cccc(C)c3)cc2c1	-28.2
O=C(CSc1nnc(-c2ccco2)c(-c2ccco2)n1)Nc1ccccc1	86.5*	HIV RNase H inh-2=37.3
CCCc1cc(C(=O)Nc2sc(C(C)=O)c(C)c2C(=O)OCC)no1	67.6*	HIV RNase H inh-2=?
COC(=O)c1ccc(OCC(O)CN(CC(C)C)CC(C)C)cc1 (centres undefined)	2.7
c1c2c(cc3sc(N4CCOCC4)nc13)OCO2	71.9*	HIV RNase H inh-2=61.9*
COc1cc2cc3c(N)c(C(=O)NCc4ccco4)sc3nc2cc1OC	4.5
COc1cc(Cl)ccc1NC(=O)COc1ccccc1C(=O)N1CCN(c2ccc(O)cc2)CC1	-21.4
CCc1ccc2[nH]c(=O)c(CN(Cc3ccc4c(c3)OCO4)C(=O)c3ccco3)cc2c1	57.9*	HIV RNase H inh-2=19.6
O=C(CN1CCC(n2nnc3cc(F)ccc32)CC1)NCCc1nc2ccccc2[nH]1	-6.5
CCOC(=O)c1c(NC(=O)c2cc(C3CC3)on2)sc(C(C)=O)c1C	68.0*	HIV RNase H inh-2=50.6
Cc1ccc(CNC(=O)CSc2nc(N3CCCCC3)nc(N3CCCCC3)n2)cc1	4.4

Assay outcomes from PubChem BioAssay.
